# Test results reported in ChEMBL document CHEMBL3988442, “University of Dundee, Small-Polar-MMV Screening Library” (2021).
# For some assays here: Entries with a potency or affinity are not part of this list.
# How the values were obtained:
# Design in all cases: scale not given: direction of the effect not stated beside the values
# [1] = molecular target: Protein translocase subunit SecA (Escherichia coli (strain K12)) (UniProt P10408); experiment: Assay to Identify E. coli SecA ATPase Inhibitors; assay type: functional; conditions: 30 µM
# [2] = molecular target: T1, Ubiquitin-activating enzyme e1, putative (Leishmania donovani (strain BPK282A1)) (UniProt E9BSI1); experiment: Leishmania donovani Ubiquitin Activating Enzyme (LdE1); assay type: functional; conditions: 30 µM
# T1 sequence (whole entry): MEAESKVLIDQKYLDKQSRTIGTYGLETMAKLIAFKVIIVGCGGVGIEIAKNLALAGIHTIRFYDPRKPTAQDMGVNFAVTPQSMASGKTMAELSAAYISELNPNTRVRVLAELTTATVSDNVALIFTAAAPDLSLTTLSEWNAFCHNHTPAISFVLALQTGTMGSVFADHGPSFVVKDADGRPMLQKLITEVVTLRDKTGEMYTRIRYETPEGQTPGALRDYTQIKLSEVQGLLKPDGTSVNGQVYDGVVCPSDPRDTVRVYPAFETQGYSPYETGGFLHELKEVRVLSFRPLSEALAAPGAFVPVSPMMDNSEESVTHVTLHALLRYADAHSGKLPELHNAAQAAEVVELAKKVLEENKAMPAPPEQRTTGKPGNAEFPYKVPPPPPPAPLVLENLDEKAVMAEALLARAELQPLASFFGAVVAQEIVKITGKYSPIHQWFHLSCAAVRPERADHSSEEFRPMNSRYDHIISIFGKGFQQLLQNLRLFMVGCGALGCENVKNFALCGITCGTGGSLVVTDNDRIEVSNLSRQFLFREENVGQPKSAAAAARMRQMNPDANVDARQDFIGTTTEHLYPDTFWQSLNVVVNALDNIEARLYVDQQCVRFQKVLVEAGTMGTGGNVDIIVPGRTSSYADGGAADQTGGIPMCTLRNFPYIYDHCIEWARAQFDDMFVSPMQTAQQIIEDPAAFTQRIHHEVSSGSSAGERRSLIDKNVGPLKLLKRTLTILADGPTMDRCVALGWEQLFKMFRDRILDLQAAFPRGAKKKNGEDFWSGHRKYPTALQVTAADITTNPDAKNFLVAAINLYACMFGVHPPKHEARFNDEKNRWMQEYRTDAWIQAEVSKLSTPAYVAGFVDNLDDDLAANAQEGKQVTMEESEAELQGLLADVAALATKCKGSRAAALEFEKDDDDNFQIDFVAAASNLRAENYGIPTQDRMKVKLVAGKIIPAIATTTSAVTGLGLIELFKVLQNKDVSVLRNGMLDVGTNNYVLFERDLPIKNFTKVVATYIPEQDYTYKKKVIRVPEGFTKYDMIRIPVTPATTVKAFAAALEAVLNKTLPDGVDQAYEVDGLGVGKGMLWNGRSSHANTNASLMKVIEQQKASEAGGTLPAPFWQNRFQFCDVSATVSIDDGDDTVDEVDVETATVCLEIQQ
# [3] = molecular target: AMP-activated protein kinase, AMPK (Homo sapiens) (UniProt P54646+O43741+P54619+Q9UGJ0+Q9Y478+Q13131+Q9UGI9); experiment: AMP-dependent Kinase enzyme assay. An in vitro enzyme assay that detects ADP turnover that is directly proportional to AMPK activity. This uses naive AMPK that is activated during the assay with MK-8722; assay type: functional; conditions: 30 µM
# [4] = molecular target: Sialic acid-binding Ig-like lectin 9 (Homo sapiens) (UniProt Q9Y336); experiment: Hs-Siglec9 ALPHAscreen SOP 20170721; conditions: 10 µM
# Trypanosoma cruzi = experiment: Trypanosoma cruzi phosphomannomutase and mannose-1-phosphate guanylyltransferase assay; assay type: functional; conditions: 10 µM
# [5] = molecular target: T2, Arginase-2, mitochondrial (Homo sapiens) (UniProt P78540); experiment: in vitro enzyme assay to detect the production of urea directly proportional to the activity of Arginase II; assay type: functional; conditions: 33.3 µM; further: in the data most compounds retested in dose-response had high values
# T2 sequence (whole entry): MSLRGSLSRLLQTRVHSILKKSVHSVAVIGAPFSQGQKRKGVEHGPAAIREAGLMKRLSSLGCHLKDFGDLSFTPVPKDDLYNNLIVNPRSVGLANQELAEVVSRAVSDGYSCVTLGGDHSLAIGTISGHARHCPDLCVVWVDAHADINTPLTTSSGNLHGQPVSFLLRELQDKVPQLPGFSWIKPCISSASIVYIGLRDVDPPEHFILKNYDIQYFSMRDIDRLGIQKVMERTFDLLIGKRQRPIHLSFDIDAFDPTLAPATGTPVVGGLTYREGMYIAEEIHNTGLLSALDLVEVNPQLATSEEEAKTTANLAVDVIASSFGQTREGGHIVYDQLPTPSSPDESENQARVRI
# [6] = molecular target: T3, Proteasome subunit beta (Trypanosoma cruzi) (UniProt O96673); experiment: Trypanosoma cruzi proteasome chymotrypsin-like activity (TcProtChymo) assay.; further: in the data most compounds retested in dose-response had high values; assay type: functional; conditions: 9.37 µM
# T3 sequence (whole entry): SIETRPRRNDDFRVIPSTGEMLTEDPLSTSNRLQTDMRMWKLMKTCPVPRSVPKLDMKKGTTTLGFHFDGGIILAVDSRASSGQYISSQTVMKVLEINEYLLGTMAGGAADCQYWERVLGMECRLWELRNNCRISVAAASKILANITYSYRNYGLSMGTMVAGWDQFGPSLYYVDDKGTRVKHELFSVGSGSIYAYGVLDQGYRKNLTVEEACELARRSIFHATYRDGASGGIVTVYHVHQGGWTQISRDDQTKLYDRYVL
# Homo sapiens = organism: Homo sapiens; experiment: To identify inhibition of the IFN signalling (Jak-Stat) pathway via expression of an eGFP reporter gene under the control of an IFN-stimulated response element (ISRE) containing MxA promoter.; assay type: functional; conditions: 30 µM
# [7] = molecular target: T4, Tyrosyl-tRNA synthetase, putative (Trypanosoma cruzi (strain CL Brener)) (UniProt Q4DSP6); experiment: Trypanosoma cruzi tyrosyl tRNA synthetase (TcYRS) _High Tyrosine SOP; assay type: functional; conditions: 30 µM; further: in the data most compounds retested in dose-response had high values
# T4 sequence (whole entry): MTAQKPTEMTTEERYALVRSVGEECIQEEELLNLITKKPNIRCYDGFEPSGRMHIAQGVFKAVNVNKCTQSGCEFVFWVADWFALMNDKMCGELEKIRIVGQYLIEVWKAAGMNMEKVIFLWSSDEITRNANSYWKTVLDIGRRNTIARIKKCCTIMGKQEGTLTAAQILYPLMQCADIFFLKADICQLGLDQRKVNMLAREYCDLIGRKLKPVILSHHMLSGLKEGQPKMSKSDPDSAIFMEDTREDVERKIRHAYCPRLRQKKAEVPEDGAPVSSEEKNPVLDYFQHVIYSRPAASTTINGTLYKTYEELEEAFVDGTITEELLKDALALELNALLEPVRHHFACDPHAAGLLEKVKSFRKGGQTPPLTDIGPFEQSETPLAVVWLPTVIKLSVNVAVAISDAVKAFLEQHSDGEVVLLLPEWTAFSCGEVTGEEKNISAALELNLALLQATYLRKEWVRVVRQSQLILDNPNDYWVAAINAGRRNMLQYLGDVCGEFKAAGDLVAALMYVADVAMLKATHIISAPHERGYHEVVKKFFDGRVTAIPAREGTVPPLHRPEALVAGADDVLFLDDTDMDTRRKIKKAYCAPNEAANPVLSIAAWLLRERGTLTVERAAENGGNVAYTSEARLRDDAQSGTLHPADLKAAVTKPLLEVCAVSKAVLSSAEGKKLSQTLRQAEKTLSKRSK
# [8] = molecular target: T4, Tyrosyl-tRNA synthetase, putative (Trypanosoma cruzi (strain CL Brener)); experiment: Trypanosoma cruzi tyrosyl tRNA synthetase (TcYRS) SOP; assay type: functional; conditions: 30 µM
# [9] = molecular target: Chromo domain-containing protein 1 (Saccharomyces cerevisiae (strain ATCC 204508 / S288c) (Baker's yeast)) (UniProt P32657); experiment: ScCHD-1 Enzyme Inhibition Assay; assay type: functional; conditions: 30 µM; further: in the data most compounds retested in dose-response had high values
# Chain of Chromo domain-containing protein 1 (Saccharomyces cerevisiae (strain ATCC 204508 / S288c) (Baker's yeast)) (P32657 whole entry, the tested form may be a part): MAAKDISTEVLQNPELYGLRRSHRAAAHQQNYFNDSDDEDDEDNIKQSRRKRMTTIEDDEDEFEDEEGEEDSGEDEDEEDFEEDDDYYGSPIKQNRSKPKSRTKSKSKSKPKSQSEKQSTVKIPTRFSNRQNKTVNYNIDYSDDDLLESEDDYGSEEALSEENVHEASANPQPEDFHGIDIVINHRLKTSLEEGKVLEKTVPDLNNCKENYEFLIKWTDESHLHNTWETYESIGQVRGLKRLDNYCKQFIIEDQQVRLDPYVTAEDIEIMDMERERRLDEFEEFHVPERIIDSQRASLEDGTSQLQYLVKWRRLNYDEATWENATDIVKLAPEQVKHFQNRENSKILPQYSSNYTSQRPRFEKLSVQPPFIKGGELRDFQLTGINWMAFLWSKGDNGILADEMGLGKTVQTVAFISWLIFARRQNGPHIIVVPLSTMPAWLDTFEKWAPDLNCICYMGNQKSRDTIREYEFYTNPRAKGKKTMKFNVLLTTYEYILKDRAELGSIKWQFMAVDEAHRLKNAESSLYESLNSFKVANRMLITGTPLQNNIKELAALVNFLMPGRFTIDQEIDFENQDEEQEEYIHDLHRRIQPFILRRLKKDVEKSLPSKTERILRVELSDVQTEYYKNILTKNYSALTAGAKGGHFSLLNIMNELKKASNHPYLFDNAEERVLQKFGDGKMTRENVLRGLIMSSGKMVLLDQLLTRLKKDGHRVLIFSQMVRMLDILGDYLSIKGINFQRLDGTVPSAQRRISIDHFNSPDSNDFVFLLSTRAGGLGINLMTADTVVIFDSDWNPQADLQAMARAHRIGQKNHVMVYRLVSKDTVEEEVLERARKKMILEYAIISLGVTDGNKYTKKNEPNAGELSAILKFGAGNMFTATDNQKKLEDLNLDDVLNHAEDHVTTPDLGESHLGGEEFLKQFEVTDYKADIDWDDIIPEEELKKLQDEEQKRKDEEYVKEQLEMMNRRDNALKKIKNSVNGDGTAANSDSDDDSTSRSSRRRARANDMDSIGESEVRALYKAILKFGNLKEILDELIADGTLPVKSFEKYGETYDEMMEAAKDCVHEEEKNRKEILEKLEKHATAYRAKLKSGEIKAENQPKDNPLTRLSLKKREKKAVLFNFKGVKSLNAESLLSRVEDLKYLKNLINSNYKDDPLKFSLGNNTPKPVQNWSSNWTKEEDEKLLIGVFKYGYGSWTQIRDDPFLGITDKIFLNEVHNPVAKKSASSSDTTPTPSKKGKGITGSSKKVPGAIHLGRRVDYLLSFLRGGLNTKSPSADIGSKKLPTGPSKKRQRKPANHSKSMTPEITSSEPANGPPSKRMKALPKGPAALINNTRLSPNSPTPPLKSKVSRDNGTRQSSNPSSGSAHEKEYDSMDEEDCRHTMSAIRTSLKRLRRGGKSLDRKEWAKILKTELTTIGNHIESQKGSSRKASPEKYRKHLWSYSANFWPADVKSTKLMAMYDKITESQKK
# Chain of Protein translocase subunit SecA (Escherichia coli (strain K12)) (P10408 whole entry): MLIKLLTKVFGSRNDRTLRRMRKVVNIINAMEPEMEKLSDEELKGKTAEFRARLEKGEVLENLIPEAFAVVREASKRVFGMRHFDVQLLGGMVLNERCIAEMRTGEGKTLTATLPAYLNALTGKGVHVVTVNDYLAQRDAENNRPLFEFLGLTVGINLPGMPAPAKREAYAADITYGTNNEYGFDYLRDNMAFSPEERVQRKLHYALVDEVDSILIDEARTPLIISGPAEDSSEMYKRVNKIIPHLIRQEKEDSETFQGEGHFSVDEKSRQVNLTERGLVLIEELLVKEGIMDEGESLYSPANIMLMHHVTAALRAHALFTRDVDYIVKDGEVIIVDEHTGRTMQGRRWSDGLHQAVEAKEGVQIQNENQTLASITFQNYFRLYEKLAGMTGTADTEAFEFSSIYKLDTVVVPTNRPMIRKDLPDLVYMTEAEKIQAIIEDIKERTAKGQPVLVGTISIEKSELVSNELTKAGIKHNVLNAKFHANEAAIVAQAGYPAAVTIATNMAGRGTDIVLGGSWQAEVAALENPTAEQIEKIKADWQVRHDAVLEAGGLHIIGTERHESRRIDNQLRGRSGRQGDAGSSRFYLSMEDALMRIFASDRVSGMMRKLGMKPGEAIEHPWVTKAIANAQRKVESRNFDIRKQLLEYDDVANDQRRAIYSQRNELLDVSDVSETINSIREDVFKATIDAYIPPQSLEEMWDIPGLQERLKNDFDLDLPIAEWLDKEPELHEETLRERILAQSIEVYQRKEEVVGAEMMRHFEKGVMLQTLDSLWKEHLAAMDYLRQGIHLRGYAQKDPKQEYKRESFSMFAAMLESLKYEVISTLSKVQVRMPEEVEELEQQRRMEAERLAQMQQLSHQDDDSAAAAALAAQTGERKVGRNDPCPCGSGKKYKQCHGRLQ
# Chain of Sialic acid-binding Ig-like lectin 9 (Homo sapiens) (Q9Y336 whole entry): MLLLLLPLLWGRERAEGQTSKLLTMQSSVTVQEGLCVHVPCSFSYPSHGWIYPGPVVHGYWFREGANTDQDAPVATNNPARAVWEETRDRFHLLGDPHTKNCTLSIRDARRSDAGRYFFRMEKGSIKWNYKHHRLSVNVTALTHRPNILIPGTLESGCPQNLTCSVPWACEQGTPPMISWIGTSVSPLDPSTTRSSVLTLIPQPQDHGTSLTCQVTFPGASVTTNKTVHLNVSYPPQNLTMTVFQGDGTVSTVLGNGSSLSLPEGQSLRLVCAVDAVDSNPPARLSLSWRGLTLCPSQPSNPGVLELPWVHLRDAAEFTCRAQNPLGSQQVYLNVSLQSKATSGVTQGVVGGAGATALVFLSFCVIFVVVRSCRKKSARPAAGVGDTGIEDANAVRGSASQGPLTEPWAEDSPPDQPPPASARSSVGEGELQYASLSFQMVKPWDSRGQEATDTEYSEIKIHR
SMILES,Percent Effect [1] [%],Percent Effect [2] [%],Percent Effect [3] [%],Percent Effect [4] [%],Percent Effect (Trypanosoma cruzi) [%],Percent Effect [5] [%],Percent Effect [6] [%],Percent Effect (Homo sapiens) [%],Percent Effect [7] [%],Percent Effect [8] [%],Percent Effect [9] [%]
OCCn1nccc1C1CCN(CCCOc2ccc(F)cc2)CC1,-5.89,0,-3.35,3.53,-0.28,-2.88,-3.64,-5.47,9.36,16.1,-0.509
O=C(NCCc1ccncc1)C1CCN(Cc2ccco2)CC1,-7.38,-2.67,-2.38,-3.22,-6.52,-2.6,12.7,25.9,-1.64,1.24,-7.8
Cc1c(C)n(-c2ccccn2)c2nc3c(c(N)c12)CCCC3,-1.37,-14.7,7.92,7.22,-3.34,-10,25.1,5.7,1.06,-51.3,-7.7
CC(Cn1ccnc1)NC(=O)NCCNC(=O)C(C)C (configuration not stated),2.77,23.7,-2.17,-3.21,0.94,-4.6,15.4,31.2,3.43,19.5,-9.78
Cc1ccc(NC(=O)Cn2cc(I)cn2)cc1,-4.63,-4.17,-12.3,3.22,-2.82,-1.32,6.32,28.2,-4.21,-7.69,3.77
COc1ccc2cc(C(=O)N3CCCCC3Cn3cccn3)[nH]c2c1 (configuration not stated),-8.67,0,2.23,5.53,-0.562,2.13,1.86,2.73,0,2.44,-1.29
CCOCC(O)CN1CCN(C(=O)c2ccnc(N(C)C)c2)CC1 (configuration not stated),-2.11,2.7,-5.93,13.5,5.99,1.43,0,-4.49,1.59,7.32,-3.55
O=C(CC1CN(Cc2ccccc2)CCO1)NC1CCCC1 (configuration not stated),-6.09,24.3,-1.42,7.65,7.62,8.33,7.35,15.4,7.92,23.2,-6.96
CC(CN1CCCC1)C(=O)N1CCC(c2nccn2CC2CC2)CC1 (configuration not stated),-4.31,13.5,-3.47,27.7,10.2,2.86,16.2,5.41,7.94,21.9,-11.2
CN(C)CC1CSCCCN1C(=O)c1ccc(=O)[nH]c1 (configuration not stated),-6.61,2.6,6.1,5.73,-5.82,0.645,7.66,0.342,-1.06,3.85,-3.68
c1ccc2sc(CN3CCCC3c3noc(C4CC4)n3)nc2c1 (configuration not stated),-2.02,-13.5,-1.08,-2.6,-2.88,0.185,0,9.41,8.91,23.2,6.83
CCc1noc(C(C)N2CCN(Cc3noc(C)n3)CC2)n1 (configuration not stated),1.26,21.1,-0.566,-7.24,1.32,-4.21,19.6,15.5,6.37,17.1,-7.65
COc1ccc(OCCCN2CCOC(Cn3cccn3)C2)cc1 (configuration not stated),-8.28,3.8,9.54,3.31,-1.74,1.94,2.74,28.6,1.04,2.53,-3.35
CC(=O)N1CCN([C@@H]2CC[C@@H](NC(=O)c3cncc(C)c3)[C@H]2O)CC1,-3.3,-4.05,8.93,-4.38,-3.75,-2.09,-3.28,18.6,-2.15,-11.7,15.5
CC(C)C(=O)N1CCN(C(=O)c2cscn2)[C@H]2CS(=O)(=O)C[C@H]21,-2.31,15.3,-5.83,5.33,2.04,4.42,13.9,-3.92,3.16,12.8,-0.218
Cc1noc([C@H]2C[C@@H]3CCN(C(=O)N(C)C)C[C@H]3O2)n1,-0.638,-2.7,6.92,9.3,-2.25,0.319,15.5,-7.89,-1.08,2.56,0.431
NS(=O)(=O)N1CCc2ccc(NC(=O)Cc3ccc(F)cc3)cc21,-2.62,2.74,-2.62,3.78,4.31,-39.1,6.92,20.9,-3.23,2.5,-1.74
Cc1ccc(C(=O)N2CCN(CCCSCC#N)CC2)o1,-3.54,-5.48,1.04,10.8,1.98,-2.4,6.42,18.1,4.17,11.1,0.208
Cc1ccc(CNC(=O)CCSCc2csc(C)n2)cn1,-2.98,17.7,-1.48,-3.29,1.42,4.18,0.0819,8.57,0.493,8.86,-3.92
CNC(=O)CN1CCC(NC(=O)N(C)Cc2cc(C)on2)CC1,-1.81,13,-1.11,13.1,9.7,0.632,9.78,-1.08,8.57,18.8,-7.35
COC(=O)c1ccc(N2CCN(CCN3CCOCC3)C(C)C2)cc1 (configuration not stated),-7.58,15.8,-5.32,3.41,-0.467,-1.8,2.96,-10.7,7.39,13.6,-4.27
CC(C)(C)c1nnc(CN2CCCC(c3cc(C(N)=O)[nH]n3)C2)o1 (configuration not stated),-6.11,10.8,-2.58,-2.88,-7.08,-10,3.78,9,-2.46,-1.24,-5.5
